According to PubChem BioAssay (Tox21):
Results filed as inconclusive are left out. Active and inactive are the calls of the source. Unless noted, the call rests on the fitted dose curve; in most records, active means well fitted curve in the direction sought with a large enough effect in the repeat runs; inconclusive means weak or mixed curves; inactive means no such curve, though single readings can be large; an effect the other way counts as inactive or inconclusive.

Assays:
[1] = qHTS assay to identify small molecule agonists of the peroxisome proliferator-activated receptor delta (PPARd) signaling pathway - cell viability counter screen (AID 743211); further: nearly all actives have a fitted effect of over 55% in size
Method in brief: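 Counter screen for cytotoxicity run in parallel with the PPARd reporter screen. Beta-lactamase reporter HEK293H cells exposed to compounds 17 h; ATP-based CellTiter-Glo luminescence quantified viability.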

[2] = biological target: Peroxisome proliferator-activated receptor delta (Homo sapiens) (UniProt Q03181); assay: qHTS assay to identify small molecule agonists of the peroxisome proliferator-activated receptor delta (PPARd) signaling pathway (AID 743212; calls by dose curve)
Chain of Peroxisome proliferator-activated receptor delta (Homo sapiens) (Q03181 whole entry, looked up): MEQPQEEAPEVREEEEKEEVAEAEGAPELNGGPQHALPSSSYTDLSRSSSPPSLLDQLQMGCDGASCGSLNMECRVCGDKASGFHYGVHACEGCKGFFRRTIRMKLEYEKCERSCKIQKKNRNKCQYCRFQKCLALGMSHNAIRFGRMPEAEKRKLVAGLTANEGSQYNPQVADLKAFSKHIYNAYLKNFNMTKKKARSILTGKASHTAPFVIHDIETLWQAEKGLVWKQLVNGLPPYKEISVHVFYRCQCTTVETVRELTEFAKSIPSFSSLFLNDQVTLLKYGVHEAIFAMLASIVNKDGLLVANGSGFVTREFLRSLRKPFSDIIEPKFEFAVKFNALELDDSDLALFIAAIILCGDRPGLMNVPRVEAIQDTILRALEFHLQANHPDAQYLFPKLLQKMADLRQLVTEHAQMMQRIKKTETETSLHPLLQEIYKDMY
Method in brief: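 GeneBLAzer UAS-bla HEK293H cells carrying a PPARδ construct were exposed to compounds at 37 °C. Beta-lactamase activity was read by FRET fluorescence after 2 h at room temperature with LiveBLAzer B/G substrate.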

[3] = qHTS assay to identify small molecule antagonists of the peroxisome proliferator-activated receptor delta (PPARd) signaling pathway - cell viability counter screen (AID 743213); further: nearly all actives have a fitted effect of over 50% in size
Method in brief: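 Cytotoxicity counter screen: CellTiter-Glo luminescence read 30 min after addition, in the same wells as the reporter assay. There, PPARd UAS-bla HEK293H cells (3000/well) were treated 17 h at 37 C with compound and 300 nM L165041.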

[4] = qHTS assay to identify small molecule agonists of the farnesoid-X-receptor (FXR) signaling pathway - cell viability counter screen (AID 743218); further: nearly all actives have a fitted effect of over 45% in size
Method in brief: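 FXR-UAS-bla HEK 293T cells exposed to compounds for 16 h at 37C. Cytotoxicity read in the same wells by CellTiter-Glo luminescence after 30 min at room temperature, following the beta-lactamase FRET read.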

[5] = qHTS assay to identify small molecule antagonists of the farnesoid-X-receptor (FXR) signaling pathway - cell viability counter screen (AID 743221; active means well fitted cell-killing curve with a large enough effect in the repeat runs, not every such curve was filed as active; further: nearly all actives have a fitted effect of over 50% in size)
Method in brief: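 Multiplexed counter screen: viability of FXR-bla HEK 293T cells under agonist stimulation by chenodeoxycholic acid (50 uM, final) and test compound for 16 h at 37 C, measured by CellTiter-Glo luminescence in the reporter wells.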

[6] = qHTS assay to identify small molecule agonists of the vitamin D receptor (VDR) signaling pathway - cell viability counter screen (AID 743224); further: series mostly up to about 63 µM; nearly all actives have a fitted effect of over 50% in size
Method in brief: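 VDR-bla cells, 4 h after plating, exposed to compounds for 16 h at 37C; viability then read in the same wells as CellTiter-Glo luminescence after 30 min at room temperature, following the bla FRET read.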

[7] = qHTS assay to identify small molecule antagonists of the vitamin D receptor (VDR) signaling pathway - cell viability counter screen (AID 743225); further: nearly all actives have a fitted effect of over 50% in size
Method in brief: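 HEK293T VDR-bla; cpd + 1a,25-(OH)2D3 3 nM final, 16 h 37C/5% CO2; B/G FRET substrate 2 h RT; then CellTiter-Glo 30 min RT, luminescence.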

[8] = qHTS assay to identify small molecule agonists of the endoplasmic reticulum stress response signaling pathway (AID 1159516; active means well fitted activation curve with a large enough effect in the signal ratio in the repeat runs, not every such curve was filed as active; the % refers to the signal ratio)
Method in brief: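 CellSensor ESRE-bla HeLa cells, 1,500 per well, plated overnight, then exposed to compounds for 5 hr at 37 C. Beta-lactamase reporter read with LiveBLAzer B/G FRET substrate after 2 hr at room temperature, 405 nm excitation, 460 and 530 nm emission.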

[9] = qHTS assay to identify small molecule agonists of the endoplasmic reticulum stress response signaling pathway - cell viability counter screen (AID 1159517; calls by dose curve)
Method in brief: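 ESRE-bla HeLa cells, 1,500 per well, seeded overnight then treated with compounds for 5 hr at 37 C. After the beta-lactamase read, viability in the same wells is measured by CellTiter-Glo luminescence after 30 min at room temperature.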

[10] = qHTS assay to identify small molecule antagonists of the retinoid-related orphan receptor gamma (ROR-gamma) signaling pathway - cell viability counter screen (AID 1159520); further: nearly all actives have a fitted effect of over 50% in size
Method in brief: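 Tet-on ROR gamma CHO cells were given compounds for 2 hr, then doxycycline hyclate at 1 uM final, and incubated 16 hr at 37 C. Viability was measured as ATP content by CellTiter-Glo luminescence.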

[11] = biological target: Nuclear receptor ROR-gamma (Homo sapiens) (UniProt P51449); assay: qHTS assay to identify small molecule antagonists of the retinoid-related orphan receptor gamma (ROR-gamma) signaling pathway (AID 1159521)
Method in brief: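 Cells were plated, rested 4 h at 37 C, exposed to compounds for 2 h, then given 1 uM final doxycycline hyclate to induce RORγ expression. After 16 h, ONE-Glo luminescence from the ROR response element reporter was measured.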

[12] = qHTS assay to identify small molecule agonists of the AP-1 signaling pathway - cell viability counter screen (AID 1159525; calls by dose curve; further: nearly all actives have a fitted effect of over 55% in size)
Method in brief: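 AP-1-bla ME-180 cells in Opti-MEM with 0.5% dialyzed FBS, compound exposure 5 h at 37 C in 15-point titration. Viability read in the same wells as ATP content by CellTiter-Glo luminescence, normalised to tetra-n-octylammonium bromide and DMSO controls.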

[13] = qHTS assay to identify small molecule agonists of the AP-1 signaling pathway (AID 1159526; calls by dose curve)
[14] = biological target: Peroxisome proliferator-activated receptor delta (Homo sapiens) (UniProt Q03181); assay: qHTS assay to identify small molecule antagonists of the peroxisome proliferator-activated receptor delta (PPARd) signaling pathway (AID 743215; active means well fitted inhibition curve with a large enough effect in the signal ratio in the repeat runs, not every such curve was filed as active; the % refers to the signal ratio;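 further: cells stimulated with agonist L165041 at 300 nM final during compound exposure; series mostly up to about 62 µM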)
Method in brief: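 PPARd-bla HEK293H cells (UAS-bla reporter) preincubated 5 h, then given compound plus 300 nM final L165041 agonist for 17 h at 37 C. Beta-lactamase activity read by LiveBLAzer B/G FRET substrate fluorescence after 2 h at room temperature.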

[15] = biological target: Bile acid receptor (Homo sapiens) (UniProt Q96RI1); assay: qHTS assay to identify small molecule antagonists of the farnesoid-X-receptor (FXR) signaling pathway (AID 743217; active means well fitted inhibition curve with a large enough effect in the signal ratio in the repeat runs, not every such curve was filed as active; the % refers to the signal ratio)
Chain of Bile acid receptor (Homo sapiens) (Q96RI1 whole entry, looked up): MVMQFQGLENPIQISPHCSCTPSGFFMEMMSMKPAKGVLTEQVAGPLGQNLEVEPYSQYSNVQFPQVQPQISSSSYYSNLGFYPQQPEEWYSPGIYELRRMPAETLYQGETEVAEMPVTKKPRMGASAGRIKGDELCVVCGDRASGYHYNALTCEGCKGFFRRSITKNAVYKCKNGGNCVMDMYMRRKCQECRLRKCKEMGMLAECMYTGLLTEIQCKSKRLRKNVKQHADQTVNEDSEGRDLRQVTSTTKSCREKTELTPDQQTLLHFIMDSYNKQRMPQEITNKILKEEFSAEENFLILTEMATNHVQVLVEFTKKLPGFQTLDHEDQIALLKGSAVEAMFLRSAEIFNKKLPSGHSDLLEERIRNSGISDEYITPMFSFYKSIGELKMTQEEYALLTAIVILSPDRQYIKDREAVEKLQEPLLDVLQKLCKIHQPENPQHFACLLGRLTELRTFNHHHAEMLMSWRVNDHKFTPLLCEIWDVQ
Method in brief: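 FXR-UAS-bla HEK 293T cells (beta-lactamase reporter) given compound plus chenodeoxycholic acid (50 uM final), 16 h at 37C. LiveBLAzer B/G FRET substrate added for 2 h at room temperature; fluorescence read.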

[16] = biological target: Bile acid receptor (Homo sapiens) (UniProt Q96RI1); assay: qHTS assay to identify small molecule agonists of the farnesoid-X-receptor (FXR) signaling pathway (AID 743220; active means well fitted activation curve with a large enough effect in the signal ratio in the repeat runs, not every such curve was filed as active; the % refers to the signal ratio)
Method in brief: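 Beta-lactamase reporter under UAS control in GeneBLAzer FXR HEK 293T cells (5000/well) measured with LiveBLAzer FRET substrate after 2 h at room temperature. Compound exposure lasted 16 h at 37C.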

[17] = biological target: Vitamin D3 receptor (Homo sapiens) (UniProt P11473); assay: qHTS assay to identify small molecule agonists of the vitamin D receptor (VDR) signaling pathway (AID 743222; calls by dose curve)
Chain of Vitamin D3 receptor (Homo sapiens) (P11473 whole entry, looked up): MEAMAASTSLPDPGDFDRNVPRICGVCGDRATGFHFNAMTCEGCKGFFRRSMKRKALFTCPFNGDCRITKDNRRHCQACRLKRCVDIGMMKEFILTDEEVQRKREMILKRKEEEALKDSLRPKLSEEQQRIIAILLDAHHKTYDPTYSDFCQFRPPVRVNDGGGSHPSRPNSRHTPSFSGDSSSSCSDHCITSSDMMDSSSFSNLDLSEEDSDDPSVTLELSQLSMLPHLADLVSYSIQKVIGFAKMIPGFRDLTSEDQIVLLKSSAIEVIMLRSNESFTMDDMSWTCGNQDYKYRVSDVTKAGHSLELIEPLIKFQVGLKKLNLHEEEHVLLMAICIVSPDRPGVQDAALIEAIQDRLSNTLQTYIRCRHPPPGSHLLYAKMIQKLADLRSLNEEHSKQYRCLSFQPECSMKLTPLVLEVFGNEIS
Method in brief: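 VDR-bla cells plated 4 h at 37 C, then exposed to compounds for 16 h at 37 C. Beta-lactamase reporter activity measured by fluorescence after 2 h room-temperature loading with LiveBLAzer B/G FRET substrate.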

[18] = biological target: Vitamin D3 receptor (Homo sapiens) (UniProt P11473); assay: qHTS assay to identify small molecule antagonists of the vitamin D receptor (VDR) signaling pathway (AID 743223; active means well fitted inhibition curve with a large enough effect in the signal ratio in the repeat runs, not every such curve was filed as active; the % refers to the signal ratio)
Method in brief: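 Cells carrying a VDR-driven beta-lactamase reporter (VDR-bla) were co-treated with compound and 3 nM final 1alpha,25-dihydroxyvitamin D3 for 16 h at 37C; reporter activity was measured as FRET substrate fluorescence after 2 h at room temperature.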

[19] = biological target: Retinoic acid receptor RXR-alpha (Homo sapiens) (UniProt P19793); assay: qHTS assay to identify small molecule agonists of the RXR signaling pathway (AID 1159527; calls by dose curve; further: nearly all actives have a fitted effect of over 35% in size)
Chain of Retinoic acid receptor RXR-alpha (Homo sapiens) (P19793 whole entry, looked up): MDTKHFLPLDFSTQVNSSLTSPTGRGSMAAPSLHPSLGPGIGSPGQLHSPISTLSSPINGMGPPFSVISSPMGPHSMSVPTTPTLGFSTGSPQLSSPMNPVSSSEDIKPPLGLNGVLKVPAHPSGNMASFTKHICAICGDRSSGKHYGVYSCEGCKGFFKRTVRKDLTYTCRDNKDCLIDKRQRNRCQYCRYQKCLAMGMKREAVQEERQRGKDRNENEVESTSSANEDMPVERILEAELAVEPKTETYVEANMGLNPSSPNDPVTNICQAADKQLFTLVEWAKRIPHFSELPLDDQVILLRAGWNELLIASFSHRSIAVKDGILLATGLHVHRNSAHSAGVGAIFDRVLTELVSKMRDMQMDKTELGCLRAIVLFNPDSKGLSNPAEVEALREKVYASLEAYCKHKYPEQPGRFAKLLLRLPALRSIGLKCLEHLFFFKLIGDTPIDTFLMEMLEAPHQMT
Method in brief: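 Cells plated at 2,000/well, rested 5 hr at 37 C, pin-dosed with DMSO compound solutions, incubated 16 hr, then loaded with B/G FRET substrate for 2 hr at RT before dual-emission fluorescence reading.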

Measured: Potency

CC1(C)[C@H]2CC[C@]1(C)[C@H](O)C2
inactive: [1] | [2] | [3] | [4] | [5] | [6] | [7] | [8] | [9] | [10] | [11] | [12] | [13]

CC(C(=O)O)c1ccc(C(=O)c2ccccc2)s1 (stereo unspecified)
inactive: [1] | [2] | [3] | [14] | [15] | [4] | [16] | [5] | [17] | [18] | [6] | [7] | [8] | [9] | [10] | [11] | [12] | [13]

CCCCCCCCCCCCCCCC(=O)OC/C=C(C)/C=C/C=C(C)/C=C/C1=C(C)CCCC1(C)C
inactive: [1] | [2] | [3] | [14] | [15] | [16] | [5] | [18] | [6] | [7] | [8] | [9] | [10] | [11] | [12] | [13]

NC(N)=N/N=C/c1c(Cl)cccc1Cl
inactive: [1] | [3] | [4] | [18] | [6] | [7] | [8] | [9] | [10] | [11] | [12]

CCOc1nc2cccc(C(=O)O)c2n1Cc1ccc(-c2ccccc2-c2nn[nH]n2)cc1
inactive: [1] | [2] | [3] | [14] | [5] | [6] | [7] | [8] | [9] | [10] | [11] | [12] | [13]

N#Cc1c(F)cccc1F
inactive: [1] | [2] | [3] | [14] | [15] | [4] | [16] | [5] | [7] | [8] | [9] | [10] | [11] | [12] | [13]

Nc1nc(N)c(-c2ccccc2)s1
inactive: [1] | [2] | [3] | [15] | [4] | [16] | [5] | [7] | [8] | [9] | [10] | [11] | [12] | [13]

Cc1ccc2c(ccc3ccccc32)c1
inactive: [1] | [2] | [3] | [4] | [16] | [5] | [17] | [7] | [8] | [9] | [10] | [11] | [12] | [13] | [19]

O=S1(=O)c2cccc3cccc(c23)N1CCCN1CCN(c2ccc(F)cc2)CC1
inactive: [3] | [15] | [4] | [16] | [5] | [17] | [6] | [7] | [8] | [9] | [10] | [11] | [12]

CN1CCC(=C2c3ccccc3C=Cc3ccccc32)CC1
inactive: [16] | [5] | [17] | [18] | [7] | [8] | [9] | [10] | [11] | [12] | [19]

CC(O)C1CCCCC1 (stereo unspecified)
inactive: [1] | [2] | [3] | [14] | [4] | [5] | [17] | [6] | [7] | [8] | [9] | [10] | [11] | [12] | [13]

Cl/C(=C\n1cncn1)c1ccc(Cl)cc1Cl
inactive: [1] | [2] | [3] | [4] | [5] | [6] | [7] | [8] | [9] | [10] | [11] | [12]
